Assay results taken from PubChem BioAssay.

target: NAD(+) hydrolase SARM1 (Homo sapiens) (UniProt Q6SZW1); assay: blocking NAD cleavage by SARM1 SAM-TIR – cell lysate, NAD-Glo luminescence (AID 1508614); settings: SAM-TIR HEK293T lysate NADase, at 1 µM, active compounds read high;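 further: higher remaining NAD means stronger inhibition of SARM1 NADase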
Sequence (Q6SZW1 whole entry, looked up): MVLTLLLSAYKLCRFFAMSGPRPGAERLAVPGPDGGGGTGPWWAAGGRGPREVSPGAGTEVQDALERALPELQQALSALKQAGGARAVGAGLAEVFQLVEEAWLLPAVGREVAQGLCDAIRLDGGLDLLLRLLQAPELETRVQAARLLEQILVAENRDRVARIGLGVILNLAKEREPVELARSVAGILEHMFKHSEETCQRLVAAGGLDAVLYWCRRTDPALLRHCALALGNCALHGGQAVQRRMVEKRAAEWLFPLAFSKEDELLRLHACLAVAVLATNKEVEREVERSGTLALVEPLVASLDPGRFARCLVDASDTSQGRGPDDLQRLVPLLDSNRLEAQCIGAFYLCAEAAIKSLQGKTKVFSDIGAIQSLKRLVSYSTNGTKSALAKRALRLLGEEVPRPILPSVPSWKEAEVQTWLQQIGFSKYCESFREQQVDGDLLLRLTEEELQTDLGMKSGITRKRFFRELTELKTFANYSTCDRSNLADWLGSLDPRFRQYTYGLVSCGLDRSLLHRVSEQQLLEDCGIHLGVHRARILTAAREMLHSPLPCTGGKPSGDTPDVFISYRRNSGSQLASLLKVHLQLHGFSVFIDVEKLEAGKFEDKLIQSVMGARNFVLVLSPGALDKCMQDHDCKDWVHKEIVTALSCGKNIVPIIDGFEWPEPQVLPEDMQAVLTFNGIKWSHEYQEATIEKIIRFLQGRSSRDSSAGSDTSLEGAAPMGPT

Remaining NAD, inactive:
C[C@H]1O[C@@H](O[C@H]2[C@@H](O)C[C@H](O[C@H]3[C@@H](O)C[C@H](O[C@H]4CC[C@@]5(C)[C@H](CC[C@@H]6[C@@H]5C[C@@H](O)[C@]5(C)[C@@H](C7=CC(=O)OC7)CC[C@]65O)C4)O[C@@H]3C)O[C@@H]2C)C[C@H](O)[C@@H]1O 10 nM
CCC[C@@H]1C[C@@H](C(=O)N[C@@H]([C@H]2O[C@H](SC)[C@H](O)[C@@H](O)[C@H]2O)[C@@H](C)O)N(C)C1 10 nM
CN[C@H](CC(C)C)C(=O)N[C@H]1C(=O)N[C@@H](CC(N)=O)C(=O)N[C@H]2C(=O)N[C@H]3C(=O)N[C@H](C(=O)N[C@H](C(=O)O)c4cc(O)cc(O)c4-c4cc3ccc4O)[C@H](O)c3ccc(c(Cl)c3)Oc3cc2cc(c3O[C@@H]2O[C@H](CO)[C@@H](O)[C@H](O)[C@H]2O[C@H]2C[C@](C)(N)[C@H](O)[C@H](C)O2)Oc2ccc(cc2Cl)[C@H]1O 10 nM
C[C@@H]1[C@H](O)[C@@H](C)/C=C/C=C/C=C/C=C/C=C/C=C/C=C/[C@H](O[C@@H]2O[C@H](C)[C@@H](O)[C@H](N)[C@@H]2O)C[C@@H]2O[C@](O)(C[C@@H](O)C[C@@H](O)[C@H](O)CC[C@@H](O)C[C@@H](O)CC(=O)O[C@H]1C)C[C@H](O)[C@H]2C(=O)O 10 nM
COc1ccc(-c2cc(=O)c3c(O)cc(O[C@@H]4O[C@H](CO[C@@H]5O[C@@H](C)[C@H](O)[C@@H](O)[C@H]5O)[C@@H](O)[C@H](O)[C@H]4O)cc3o2)cc1O 10 nM
COc1cc([C@@H]2c3cc4c(cc3[C@@H](O[C@@H]3O[C@@H]5CO[C@@H](c6cccs6)O[C@H]5[C@H](O)[C@H]3O)[C@H]3COC(=O)[C@H]23)OCO4)cc(OC)c1O 10 nM
COc1cc(NS(C)(=O)=O)ccc1Nc1c2ccccc2nc2ccccc12 10 nM
CC(C)(S)[C@@H](N)C(=O)O 10 nM
C[C@H](CCC(=O)O)[C@H]1CC[C@H]2[C@@H]3[C@H](O)C[C@@H]4C[C@H](O)CC[C@]4(C)[C@H]3CC[C@]12C 10 nM
CCC(=O)NCC[C@@H]1CCc2ccc3c(c21)CCO3 10 nM
CCC[C@@H]1C[C@@H](C(=O)N[C@@H]([C@H]2O[C@H](SC)[C@H](O)[C@@H](O)[C@H]2O)[C@H](C)Cl)N(C)C1 10 nM
O=C1c2c(O)cccc2[C@H]([C@@H]2O[C@H](CO)[C@@H](O)[C@H](O)[C@H]2O)c2cc(CO)cc(O)c21 10 nM
CC(=O)[C@H]1CC[C@H]2[C@@H]3CCC4=CC(=O)CC[C@]4(C)[C@H]3CC[C@]12C 10 nM
N=c1ccn2c(n1)O[C@H]1[C@H](O)[C@@H](CO)O[C@H]12 10 nM
CC1(C)[C@@H](O)CC[C@]2(C)[C@H]3C(=O)C=C4[C@@H]5C[C@@](C)(C(=O)O)CC[C@]5(C)CC[C@@]4(C)[C@]3(C)CC[C@@H]12 10 nM
CC(C)C[C@H]1C(=O)N2CCC[C@H]2[C@]2(O)O[C@](NC(=O)[C@@H]3C=C4c5cccc6[nH]c(Br)c(c56)C[C@H]4N(C)C3)(C(C)C)C(=O)N12 10 nM
C[C@H]1C[C@H]2[C@@H]3CCC4=CC(=O)C=C[C@]4(C)[C@@]3(F)[C@@H](O)C[C@]2(C)[C@@]1(O)C(=O)CO 10 nM
